In PubChem BioAssay AID588850 (Sanford-Burnham Center for Chemical Genomics, 2011):
The whole screen tested about 360,000 compounds, of which about 3,100 (0.86%) were called active.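 How the source made its calls: active means at least 50% inhibition at 5 µM, scaled per plate between neutral and stimulator controls; inactive means the rest.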 What follows is part of a selection rich in actives, with near analogues and random picks from the rest.

test: NF-kB reporter blockers in CF airway cells – cell-based, GFP fluorescence, uHTS, primary screen (AID 588850); details: KKLEB NF-kB-GFP reporter, PAF-induced, GFP fluorescence overnight; at 5 µM; active compounds read high;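 further: PAF is a Pseudomonas aeruginosa culture filtrate used as stimulus; plate controls were PAF-stimulated DMSO wells for no effect and unstimulated DMSO wells for full effect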

Row | SMILES | inhibition
1 | Cc1ccc(S(=O)(=O)/N=C2\C=C(NS(=O)(=O)c3ccc(C)cc3)C(=O)c3ccccc32)cc1 | 68.9% (active)
2 | Cc1cn(C2CC(O)C(CO)O2)c(=O)n(CCCc2ccccc2)c1=O (configuration not stated) | 1.7% (inactive)
3 | COc1ccccc1/C=C/CN1CCC(CO)(Cc2ccccc2)CC1 | 20.7% (inactive)
4 | O=C(NCCCN1CCN(c2ccc(F)cc2)CC1)Nc1ccc([N+](=O)[O-])cc1 | -19.1% (inactive)
5 | CCOC(=O)CN1CC23C=CC(O2)C(C(=O)Nc2ccc(F)cc2)C3C1=O (configuration not stated) | -8.9% (inactive)
6 | COc1ccc(NC(C(=O)Nc2cccc(C(C)=O)c2)c2ccccc2)cc1 (configuration not stated) | -4.2% (inactive)
7 | O=C(O)c1ccccc1NC(=O)c1ccccc1-c1ccccc1C(=O)O | 11.9% (inactive)
8 | COc1ccccc1OCc1ccc(C(=O)N2CCN(C)CC2)o1 | 6.4% (inactive)
9 | Cc1nnc(NC(=O)CSc2nc(C3CCCCC3)nc3ccccc23)s1 | 22.6% (inactive)
10 | Cc1nc(N2CCC(C)CC2)c2c(C)c(C(=O)Nc3cc(F)ccc3C)sc2n1 | 27.1% (inactive)
11 | Cc1ccc(C(=O)N/C(=C\c2cccs2)C(=O)NCCc2ccccn2)cc1C | 5.1% (inactive)
12 | O=c1[nH]c(=S)[nH]c(O)c1/C=C1\C=Nc2ccccc21 | 69.3% (active)
13 | CC(C)CC1(C(=O)NCc2ccccn2)C=CCN1C(=O)c1ccccc1 (configuration not stated) | -3.1% (inactive)
14 | O=C(c1cccnc1)N(Cc1ccccc1)C(=O)c1cccnc1 | 11.6% (inactive)
15 | O=C(OCc1ccccc1)N1CCC2CC1c1cc(N3CCN(S(=O)(=O)c4cc(Cl)cc(Cl)c4)CC3)ccc12 (configuration not stated) | 10.1% (inactive)
16 | O=S(=O)(c1cccc(C(F)(F)F)c1)N1c2ccccc2-n2cccc2C1c1cccnc1 (configuration not stated) | 13.5% (inactive)
17 | O=C1Nc2ccccc2/C1=C/c1ccnc2ccccc12 | 50.5% (active)
18 | Cc1noc(C)c1C(=O)N1CCC1(C)C(=O)NS(=O)(=O)c1ccc(C#N)cc1 (configuration not stated) | 1.8% (inactive)
19 | C#CCN(C[C@@H]1[C@@H](OC(=O)NC2CC2)[C@@H](OC(=O)NC2CC2)Cn2c(=O)ccc(=O)n21)S(=O)(=O)c1ccc(C)cc1 | 53.2% (active)

Row | SMILES | inhibition
20 | O=C(Nc1nnc(S(=O)(=O)N2CCOCC2)s1)c1cccc(Br)c1 | 13% (inactive)
21 | CC(C)=CCN1CCN(CCCc2ccccc2)CC1CCO (configuration not stated) | 1.3% (inactive)
22 | O=C(c1cnn(-c2ccc(Cl)cc2)c1)c1ccccc1O | -14.6% (inactive)
23 | CNC[C@H]1Oc2c(NC(=O)C3CCCCC3)cccc2C(=O)N([C@H](C)CO)C[C@@H]1C | 12.4% (inactive)
24 | COc1ccc(CCNC(=O)CN(c2ccccc2)S(C)(=O)=O)cc1OC | -0.3% (inactive)
25 | CCOc1c(Nc2cccc(Cl)c2)c(=O)c1=O | -0.1% (inactive)
26 | O=C1/C(=C\c2ccccc2Cl)SC(=S)N1CCC(=O)N1CCCc2ccccc21 | 8.4% (inactive)
27 | Cc1oc2c(F)c(F)c(F)c(F)c2c1S(=O)(=O)Nc1cccc(C(F)(F)F)c1 | 50.4% (active)
28 | CN(C)c1ccnc2sc3c(=O)n(Cc4ccccc4)cnc3c12 | 80.2% (active)
29 | O=C(Nc1ccc(Cl)cc1)c1csc([C@@H]2O[C@H](CO)[C@H](O)[C@H](O)[C@H]2O)n1 | 13% (inactive)
30 | COc1cccc(CC(=O)N2CCCC(CCC(=O)N3CCN(c4ccccn4)CC3)C2)c1 (configuration not stated) | 12.7% (inactive)
31 | CCCCN(C)c1ccc([N+](=O)[O-])cc1 | -12.3% (inactive)
32 | COc1ccc(-c2cc(C(F)(F)F)nc(S(C)(=O)=O)n2)cc1OC | 90.7% (active)
33 | CC(=O)N1CCN(CC(=O)Nc2ccc(SC(F)F)cc2)CC1 | 5.2% (inactive)
34 | CC(=O)c1ccc(N2CCN(S(=O)(=O)c3c(C)[nH]c(=O)[nH]c3=O)CC2)cc1 | 13.2% (inactive)
35 | Cc1c(Cl)cccc1NC(=O)Nc1ccc(C(=O)N2CCCC2)cc1 | 3.8% (inactive)
36 | COc1cccc2c1C(=O)c1c(O)c3c(c(O)c1C2=O)CC(O)(C(C)=NNC(=O)c1ccc(Cl)c(Cl)c1)CC3OC1CC(N)C(O)C(C)O1 (configuration not stated) | 81.2% (active)
37 | O=C(Nc1cccc2ccccc12)NC1CC1 | -3.5% (inactive)
38 | O=C(Cc1ncc(C(F)(F)F)cc1Cl)Nc1cccc(Br)c1 | 7.6% (inactive)

Row | SMILES | inhibition
39 | Fc1ccc(Nc2nnns2)cc1 | -11.2% (inactive)
40 | COCCn1c(C)cc(C(=O)CN2c3cccc4cccc(c34)S2(=O)=O)c1C | 18.2% (inactive)
41 | O=S(=O)(c1ccc(-c2ccno2)s1)N1CCCCC1 | 7.2% (inactive)
42 | CCNC(=O)CC1C(=O)N(c2ccc(F)cc2)C(=O)N1Cc1cccs1 (configuration not stated) | -17.2% (inactive)
43 | NS(=O)(=O)c1cccc(NC(=O)COC(=O)c2cc([N+](=O)[O-])ccc2N2CCCC2)c1 | 5.8% (inactive)
44 | COc1cc2c3c(c1)/C(=C1/SC(=S)NC1=O)C(=O)N3C(C)(C)C=C2C | 50.7% (active)
45 | CN(CC(=O)O)S(=O)(=O)c1ccc2oc3ccccc3c2c1 | -19.3% (inactive)
46 | Cc1ccc(S(=O)(=O)N/N=C(\c2ccccc2)C2CC2)cc1 | 14.8% (inactive)
47 | O=C(NC(Nc1nc2ccc([N+](=O)[O-])cc2s1)(C(F)(F)F)C(F)(F)F)c1ccccc1 | 74.8% (active)
48 | Cc1cccc(NC(=O)Cn2cc(C(=O)c3ccco3)c3ccccc32)c1 | -7.8% (inactive)
49 | CCOC(=O)N1CCN(S(=O)(=O)c2ccc3c(c2)C(C)C(=O)N3)CC1 (configuration not stated) | -4% (inactive)
50 | Cc1ccnc(NS(=O)(=O)c2ccc(NC(=O)c3oc4ccc(F)cc4c3C)cc2)n1 | 8.7% (inactive)
51 | COc1cc(OC)cc(C(=O)N[C@H](C(=O)OCC(=O)NC(C)c2ccccc2)C(C)C)c1 (some centres not stated) | 21.2% (inactive)
52 | CN(C)C(=O)Cn1c(=O)n(S(=O)(=O)c2ccccc2)c2ccccc21 | 5.9% (inactive)
53 | CC(=O)c1cccc(-c2cnc3c(NC=O)cc(-c4cccc(C(=O)N(C)C)c4)cn23)c1 | 0.7% (inactive)
54 | CC(=O)c1cccc(NC(=O)C2CCN(C(=O)c3ccccc3Cl)CC2)c1 | 4.3% (inactive)
55 | COc1cc(C(=O)N/C(=C\c2cn(C)c3ccccc23)C(=O)N2CCOCC2)cc(OC)c1OC | -23.4% (inactive)
56 | O=C(Nc1ccccc1)c1ccccc1Br | -3.5% (inactive)
57 | COc1ccccc1CN(C)c1nnnn1-c1ccccc1 | -3.9% (inactive)
